# Screening data as filed in PubChem.
# FAS-TE inh = inhibitors of human fatty acid synthase thioesterase domain | inhibition, % at 15 µM | recombinant FAS-TE, OMFH fluorogenic substrate, fluorescence endpoint | 360,000 tested, 0.67% active | AID 602261 | P49327;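 active means compounds whose normalised, plate-corrected inhibition of enzyme fluorescence in the single-dose primary screen is 50% or more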;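 further: 0% = DMSO with enzyme and 100% = substrate without enzyme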
# SMARCA2 act = SMARCA2 function activation, primary screen; AID 652017; MG213 cells, MMTV-luciferase reporter, dexamethasone, overnight; activation, % at 9.1 µM; 370,000 tested, 1% active; in the data active means activation above about 7.8%;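 further: 0% = vehicle wells and 100% = reference activator wells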
# KLK7 zymogen act = activates the human kallikrein-7 zymogen; 370,000 tested, 0.9% active; purified proKLK7, EDANS-DABCYL substrate fluorescence; 100% is mature enzyme control, 0% vehicle; activation, % at 7 µM; P49862;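 active means activation above the mean of all tested compounds plus 3 SD, computed per campaign excluding outliers beyond control limits, cut at about 13% in these data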
# GAA850 FXN act = increases GAA850 frataxin promoter reporter activity; HEK293 lucGAA850 FXN promoter luciferase reporter, 24 h; percent of 10 µM SAHA response; activation, % at 6 µM; 360,000 tested, 0.56% active; AID 540364;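 active means activation above the average of all compounds screened plus 3 SD, cutoff fixed separately per campaign, cut at about 7.5% in these data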;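 further: 0% = DMSO wells and 100% = 10 µM SAHA wells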
# SMARCA2 conf = SMARCA2 activation, confirmation screen. shares compounds with SMARCA2 act. MG213 cells, MMTV-luciferase with dexamethasone, luminescence, overnight; MG213 cells expressing E1A, Rb sequestered; DMSO wells 0%, reference activator 100%. activation, % at 9.1 µM. 3,500 tested, 30% active;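 active means activation above its plate's cutoff, the mean activation of tested wells plus 3 SD, cut at about 7.9% in these data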
# VP16 Luc act = activates GAL4-VP16 luciferase, flagging SMARCA2 activator hits; shares compounds with SMARCA2 act; HEK293 GAL4-VP16 pG5luc reporter, luciferase luminescence; scaled: DMSO wells 0%, SAHA wells 100%; activation, % at 9.1 µM; 3,500 tested, 41% active;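 active means activation above the solvent-only control well mean plus 3 SD, averaged across control plates, cut at about 5.2% in these data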
# An asterisk follows results filed as active; · = no result given; ! = repeats disagree. Rows were chosen to be rich in hits. Some 2.9% of all compounds tested hit in one or more screens of this group.
SMILES,FAS-TE inh,SMARCA2 act,KLK7 zymogen act,GAA850 FXN act,SMARCA2 conf,VP16 Luc act
C=CCSc1nnc(NC(=O)C2=COCCO2)s1,-7,8.0*,0,5,8.2*,11*
Cc1ccc(NC(=O)c2sc3nc(C)cc(C)c3c2N)cc1,9,9.9*,1,2,7,15*
Cn1c(=O)n(C)c2cc(S(=O)(=O)N3CCOCC3)ccc21,-8,-4,0,-1,·,·
O=C(O)c1cccc(Nc2ncnc3c2cnn3-c2ccccc2)c1,-5,4,0,2,·,·
Cc1ccc2nc(SCC(=O)c3ccc(O)cc3O)[nH]c2c1,0,8.6*,-1,2,6,10*
CCOC(=O)c1c(NC(=O)CSc2ncn[nH]2)sc(C(=O)NC)c1C,-7,-3,0,3,·,·
O=C(CSc1ccsc1[N+](=O)[O-])NCc1ccccc1,8,11*,0,3,7,3
CCCc1cc(=O)oc2cc(C)cc(OCC(=O)NC3CC3)c12,1,-1,5,-1,·,·
O=C(c1cc(-c2ccccc2)nc2ccccc12)N1CCN(C2CCS(=O)(=O)C2)CC1 (centres undefined),-4,-1,0,1,·,·
CCOc1ncccc1C(=O)Nc1ccc(S(=O)(=O)N2CC(C)CC(C)C2)cc1 (centres undefined),11,-2,0,-2,·,·
CC(NC(=O)c1cc(COc2ccccc2)on1)c1nccs1 (centres undefined),-5,10*,0,3,7,15*
CCOc1ccc(NC(=O)C2Cc3ccccc3CN2S(=O)(=O)CC)cc1 (centres undefined),-4,10*,0,2,0,1
COc1ccc(NC(=O)CCN=C2NS(=O)(=O)c3ccccc32)cc1S(=O)(=O)N(C)C,-9,0,0,-1,·,·
CCOC(=O)c1cn2nc(Oc3ccc(OC)cc3)ccc2n1,-4,-1,0,0,·,·
O=C(CSCc1nc2ccccc2[nH]1)Nc1ccc(Oc2ccccc2)cc1,12,-3,0,-2,·,·
COc1ccc(NC(=O)c2onc(C)c2Cl)cc1OC,2,-4,0,-1,·,·
Cc1ccc(C)c(NC(=O)COC(=O)c2ccc[n+]([O-])c2)c1,-10,0,0,0,·,·
O=C(NCCCN1CCCC1)[C@H](CSCc1ccccc1)N1Cc2ccccc2C1=O,-2,-2,0,-1,·,·
CC(C)c1ccc(NC(=O)CSc2nc3ccsc3c(=O)n2Cc2ccc(C(=O)O)cc2)cc1,-1,-2,0,3,·,·
CC(=O)c1sc(-c2ccccc2Cl)nc1C,-3,-3,0,3,·,·
COc1ccc(NC(=O)/C(C#N)=C\c2cc(C)n(-c3ccc(Oc4ccc([N+](=O)[O-])cn4)cc3)c2C)cc1,3,0,1,-2,·,·
Cc1nnc(N2C(=O)c3cccc4c([N+](=O)[O-])ccc(c34)C2=O)s1,-40,22*,0,-1,-16,15*
Cc1ccc2c(C)c(C(=O)Nc3cccnc3)oc2c1,-9,7,0,0,·,·
Cc1ccc(-c2csc(C(C)(O)c3ccc(F)c(F)c3)n2)cc1C (centres undefined),31,-1,1,0,·,·
COc1ccc(-c2c(C)c3cc(O)ccc3oc2=O)cc1,6,-1,0,0,·,·
SMILES,FAS-TE inh,SMARCA2 act,KLK7 zymogen act,GAA850 FXN act,SMARCA2 conf,VP16 Luc act
O=C(NCc1ccccc1)C(=O)Nc1cccc(C(=O)O)c1,-5,13*,0,4,10*,11*
C/C(=N\N1C(=O)c2ccccc2NC1c1ccccc1)c1ccccc1O (centres undefined),10,9.9*,2,2,3,5.7*
Cc1c(/C=C/C(=O)c2ccccc2)cnn1C,-8,4,0,4,·,·
COc1ccc(C2c3c(oc4ccccc4c3=O)C(=O)N2Cc2ccncc2)cc1OC (centres undefined),·,-4,1,·,·,·
Nc1ccccc1C(=O)NCc1ccc(Cl)cc1,-9,8.1*,0,-2,-1,0
Cc1cc(C)nc(Nc2ccccc2Cl)n1,0,12*,0,1,2,1
O=c1c2ccccc2sc2c(CO)ccc(NCCN3CCCCC3)c12,4,8.6*,0,-2,29*,-1
Cn1c(/C=C/c2ccccc2)nc2ccccc21,1,8.9*,7,-3,5,7.8*
COc1ccc(CC(=O)O/N=C(\N)c2ccccn2)cc1,-3,8.0*,0,5,-1,6.4*
COc1ccc(S[C@]2(C(=O)N(C)C)CC(=O)N(c3ccc(Cl)cc3)[C@@H]2c2ccc(OC)cc2)cc1,·,-2,0,·,·,·
COc1ccc(C)cc1-n1cnnn1,-3,8.1*,0,2,0,2
CCN(C1CCCCC1)S(=O)(=O)c1ccc(-n2cnnn2)c(C)c1,13,9.3*,0,0,-4,2
COc1ccc(OCc2cc(C(=O)N3C[C@@H](C)O[C@@H](C)C3)no2)c(Cl)c1,0,8.3*,0,6,3,4
CN(CCc1ccccn1)C(=O)c1cccnc1Oc1ccccc1,-3,12*,0,1,-1,2
CCOC(=O)c1cn2nc(Oc3ccc(C)cc3)ccc2n1,-5,15*,1,2,2,2
Cc1ccc(-n2c(C)c(C)c3c(NCCCO)ncnc32)cc1,-2,10*,0,4,12*,8.6*
CN(C)CCNC(=O)c1cccc2nc3c(ccc4ccccc43)nc12,-5,19*,-3,5,32*,4
COc1ccccc1Cn1c(/C=C/c2ccccc2)nc2ccccc21,29,3,-33,4,·,·
CCNS(=O)(=O)c1ccc(OCCNS(C)(=O)=O)cc1,-8,8.1*,0,3,0,0
Cc1ccc(C(=O)CCC(=O)OCC(=O)NNC(=O)c2ccc([N+](=O)[O-])cc2)cc1,7,9.3*,0,1,0,1
Cc1ccsc1/C=N/NC(=O)c1sccc1C,2,11*,0,4,12*,11*
O=C(CSc1nnc(NC2CCCCC2)s1)N1CCOCC1,-6,-3,0,2,·,·
CC1(C)Cc2c(sc(NC(=O)c3ccc(C(=O)c4ccccc4)cc3)c2C(N)=O)C(C)(C)N1,16,-2,-95,0,·,·
O=c1cc(-c2ccc(O)cc2)oc2ccccc12,1,9.0*,0,3,12*,9.0*
CC(C)[C@H](N)C(=O)N[C@H]1CCC2C3CC=C4C[C@@H](O)CC[C@]4(C)C3CC[C@@]21C (some centres undefined),-7,19*,-17,-1,44*,2
